Source: article PMC4336329 (PLoS ONE, 2015)
Screen size: about 310,000 compounds; about 14,000 (4.5%) showed an effect of 50% or more. Effects have a minus sign here. Many of the other results were omitted from the sample, so strong results are more common in it than they were.
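Further: peak tail current of the secondary pulse compared with the same well before compound.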

The compounds below were run against human ether-à-go-go-related gene (hERG) potassium channel (human, UniProt Q12809) (assay: primary screen, population patch clamp on CHO cells stably expressing hERG; higher = less effect of the substance).
Sequence of human ether-à-go-go-related gene (hERG) potassium channel (Q12809 whole entry, looked up): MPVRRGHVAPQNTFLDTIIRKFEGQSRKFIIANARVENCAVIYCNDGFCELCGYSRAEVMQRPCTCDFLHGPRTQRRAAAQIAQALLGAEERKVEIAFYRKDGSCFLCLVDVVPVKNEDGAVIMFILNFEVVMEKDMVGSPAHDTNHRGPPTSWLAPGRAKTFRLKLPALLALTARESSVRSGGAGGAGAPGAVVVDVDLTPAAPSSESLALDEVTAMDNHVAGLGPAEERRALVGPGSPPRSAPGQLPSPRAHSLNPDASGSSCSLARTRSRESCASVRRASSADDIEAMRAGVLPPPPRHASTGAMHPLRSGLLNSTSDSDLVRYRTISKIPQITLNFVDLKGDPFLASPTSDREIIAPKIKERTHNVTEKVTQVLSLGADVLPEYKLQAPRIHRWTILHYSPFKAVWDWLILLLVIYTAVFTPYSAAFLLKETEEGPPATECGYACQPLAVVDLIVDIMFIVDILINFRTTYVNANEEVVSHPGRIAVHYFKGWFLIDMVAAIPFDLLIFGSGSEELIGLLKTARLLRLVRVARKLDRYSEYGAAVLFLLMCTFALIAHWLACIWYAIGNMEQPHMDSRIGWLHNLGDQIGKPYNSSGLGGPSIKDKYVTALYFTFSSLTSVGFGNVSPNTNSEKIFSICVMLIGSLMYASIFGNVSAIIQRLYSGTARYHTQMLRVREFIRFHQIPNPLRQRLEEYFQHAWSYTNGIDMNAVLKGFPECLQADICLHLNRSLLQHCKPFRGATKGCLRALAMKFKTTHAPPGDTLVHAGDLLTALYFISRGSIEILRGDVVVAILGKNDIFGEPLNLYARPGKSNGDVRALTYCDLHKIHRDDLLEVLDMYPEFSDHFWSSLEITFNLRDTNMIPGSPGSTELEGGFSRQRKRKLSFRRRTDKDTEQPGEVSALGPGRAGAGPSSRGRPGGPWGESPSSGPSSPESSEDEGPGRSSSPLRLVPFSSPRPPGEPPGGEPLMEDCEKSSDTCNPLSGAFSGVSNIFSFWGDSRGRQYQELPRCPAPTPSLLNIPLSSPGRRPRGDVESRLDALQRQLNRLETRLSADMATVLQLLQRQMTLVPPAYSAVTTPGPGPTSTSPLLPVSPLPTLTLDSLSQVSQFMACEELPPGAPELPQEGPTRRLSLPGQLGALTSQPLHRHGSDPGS
With CCOc1cc(/C=C2/C(=N)N3C(=NC2=O)SN=C3S(=O)(=O)C(C)C)ccc1OC(=O)c1ccco1 the “hERG current change (%, negative = inhibition) at 10uM” value was 3.02%. COc1ccc(Oc2ncccc2[N+](=O)[O-])cc1 was tested, and the “hERG current change (%, negative = inhibition) at 10uM” value was 6.57%. In the case of COc1ccccc1-n1nnnc1SCc1cc2c(cc1Br)OCO2, the “hERG current change (%, negative = inhibition) at 10uM” value is reported as -9.95%. With COc1cccc(CN2CC(C(=O)N3CCCC3)CCC2=O)c1 (stereo not drawn) the “hERG current change (%, negative = inhibition) at 10uM” value was 19.4%. Cc1ccccc1NC(=S)NC(NC(=O)CF)C(Cl)(Cl)Cl (stereo not drawn) was tested, and the “hERG current change (%, negative = inhibition) at 10uM” value was 2.77%. Nc1ccccc1C(=O)N/N=C1/C2CN3CCN(C2)CC1(Cc1ccccc1)C3 was tested, and the “hERG current change (%, negative = inhibition) at 10uM” value was -37.8%. For CCOC(=O)c1ccc(N=Nc2c(C)c(C#N)c(O)[nH]c2=O)cc1, the “hERG current change (%, negative = inhibition) at 10uM” value was 1.91%. In the case of Cc1onc(-c2ccccc2)c1C(=O)Nc1ccc(S(=O)(=O)N2CCOCC2)cc1, the “hERG current change (%, negative = inhibition) at 10uM” value is reported as -29.6%. For O=C(NCCN1CCCC1=O)C1CCC(=O)N(CCc2ccc(Cl)cc2)C1 (stereo not drawn), the “hERG current change (%, negative = inhibition) at 10uM” value was -4.65%. For O=C(c1ccc(-n2cnnn2)cc1)N1CCN(C(c2ccccc2)c2ccccc2)CC1, the “hERG current change (%, negative = inhibition) at 10uM” value was -64.7%. With Cc1ccc2nc(N(CCCN(C)C)C(=O)c3sc4ccccc4c3Cl)sc2c1.Cl the “hERG current change (%, negative = inhibition) at 10uM” value was -29.9%. In the case of Cc1ccc(N=Nc2c(O)n(CN3CCOCC3)c3ccccc23)cc1, the “hERG current change (%, negative = inhibition) at 10uM” value is reported as 3.48%. With COCCNC(=O)CN1C(=O)COc2ccc(S(=O)(=O)N3CCCCCC3)cc21 the “hERG current change (%, negative = inhibition) at 10uM” value was 20.3%. With Cc1ccc(S(=O)(=O)N(C)c2ccc(OC(=O)CN3C(=O)NC4(CCCC4)C3=O)cc2)cc1C the “hERG current change (%, negative = inhibition) at 10uM” value was 9.26%. For O=C(Nc1cccc(Cl)c1)OC1CN2CCC1CC2 (stereo not drawn), the “hERG current change (%, negative = inhibition) at 10uM” value was 29.5%. O=C(CN1CCN(c2ccccc2O)CC1)NC(=O)NC1CCCC1 was tested, and the “hERG current change (%, negative = inhibition) at 10uM” value was -0.609%. For OCC[C@H]1C[C@H](O)[C@@H](O)[C@@]2(CCc3ccccc3CO2)O1, the “hERG current change (%, negative = inhibition) at 10uM” value was 7.83%. In the case of O=C(CSc1ccc2nnc(-c3ccncc3)n2n1)Nc1ccc2c(c1)OCO2, the “hERG current change (%, negative = inhibition) at 10uM” value is reported as 7.8%. COC(=O)c1c(NC(=O)CSc2nnc(-c3cccnc3)n2Cc2ccco2)sc(C)c1C was tested, and the “hERG current change (%, negative = inhibition) at 10uM” value was -59.3%. For CCOc1ccc(-n2c(=O)c3ccccc3c3ccccc3c2=O)cc1, the “hERG current change (%, negative = inhibition) at 10uM” value was 17.8%. In the case of Cc1ccc(C)c(NC(=O)CN(C)S(=O)(=O)c2ccc(F)cc2)c1, the “hERG current change (%, negative = inhibition) at 10uM” value is reported as 3.47%. In the case of CC(C)=CCCC1=CCC(/C(C)=N/NC(N)=O)CC1 (stereo not drawn), the “hERG current change (%, negative = inhibition) at 10uM” value is reported as -53.7%. Cc1cc(N2CCCC(C(=O)Nc3ccc4c(c3)CCC4)C2)n2ncnc2n1 (stereo not drawn) was tested, and the “hERG current change (%, negative = inhibition) at 10uM” value was -57.2%. With COc1ccc(C(=O)NCC(=O)N/N=C/c2ccco2)cc1OC the “hERG current change (%, negative = inhibition) at 10uM” value was 25.9%. With Cc1cccn2cc(-c3ccc(F)cc3)nc12 the “hERG current change (%, negative = inhibition) at 10uM” value was -14.1%. COC(=O)C1CCN(C(=O)c2cc(OC)c(OC)c(OC)c2)CC1 was tested, and the “hERG current change (%, negative = inhibition) at 10uM” value was 19.3%. COc1ccc(/C=N\N=C(N)N)cc1.O=[N+]([O-])O was tested, and the “hERG current change (%, negative = inhibition) at 10uM” value was -1.01%. With Nc1ccc(-c2ccc(N)c(C(=O)O)c2)cc1C(=O)O the “hERG current change (%, negative = inhibition) at 10uM” value was 7.74%. In the case of CC(=O)n1cc([C@H]2C=C(C(=O)N3CCN(Cc4ccccc4)CC3)O[C@@H](OCCCCO)C2)c2ccccc21, the “hERG current change (%, negative = inhibition) at 10uM” value is reported as -42.5%. In the case of CC(CN1CCC(O)CC1)c1ccccc1 (stereo not drawn), the “hERG current change (%, negative = inhibition) at 10uM” value is reported as 10.6%. With COc1cccc(CN2CCC(n3nccc3NC(=O)C3CC3)CC2)c1 the “hERG current change (%, negative = inhibition) at 10uM” value was -44.7%. With COc1cccc(N2CCN(C(=O)c3ccc(=O)oc3)CC2C)c1 (stereo not drawn) the “hERG current change (%, negative = inhibition) at 10uM” value was -59.7%. For Cc1ccc(NC(=O)NCCCN2CCOCC2)cc1, the “hERG current change (%, negative = inhibition) at 10uM” value was 4.63%. COc1ccccc1N1CCN(CC(O)COc2ccc(S(=O)(=O)N3CCOCC3)cc2)CC1.Cl (stereo not drawn) was tested, and the “hERG current change (%, negative = inhibition) at 10uM” value was -4.3%. In the case of COc1ccc(N2CCN(CC(O)COc3ccc(C)cc3C)CC2)cc1.Cl (stereo not drawn), the “hERG current change (%, negative = inhibition) at 10uM” value is reported as -67.8%. With CCCS(=O)(=O)N1CCCC(C(=O)NCCN2CCOCC2)C1 (stereo not drawn) the “hERG current change (%, negative = inhibition) at 10uM” value was 13.7%. COc1cccc(/C=N/NC(=O)COc2cccc3cccnc23)c1O was tested, and the “hERG current change (%, negative = inhibition) at 10uM” value was 0.232%. For CCNC(=O)CSc1nnc(-c2cc(-c3ccc(Cl)cc3)nc3ccccc23)o1, the “hERG current change (%, negative = inhibition) at 10uM” value was -82.3%. With Cc1ccc(-c2nc(N(C)C3CCN(C)CC3)c3ccccc3n2)cc1 the “hERG current change (%, negative = inhibition) at 10uM” value was -24.4%. NC(=O)c1nsc(C(=O)N(Cc2cccnc2)C(C(=O)NCc2ccc(F)cc2)c2ccc(O)cc2)c1N (stereo not drawn) was tested, and the “hERG current change (%, negative = inhibition) at 10uM” value was -1.96%. In the case of O=C(NC1CCOC1)c1cc(COc2cccc(C(F)(F)F)c2)on1 (stereo not drawn), the “hERG current change (%, negative = inhibition) at 10uM” value is reported as 2.06%. With Cc1cc(C)nc(SC2c3cccc4cccc(c34)C2NS(=O)(=O)c2ccccc2)n1 (stereo not drawn) the “hERG current change (%, negative = inhibition) at 10uM” value was -4.8%.
